ELG1 genotoxic: genotoxicity induction in ELG1-luciferase HEK293T cells | HEK293T ELG1-luciferase reporter, luminescence, 16 h | AID 504466 | 1.3% of 330,000 active | Potency, µM (series often up to 46 µM), most hits filed as activators; further: nearly all actives have a fitted effect of over 60% in size
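ELG1-luciferase HEK293T cells, 2,000/well; compound pinned in; 16 hr, 37 °C, 5% CO2; ONE-Glo, 30 min RT; luminescence on CCD imager.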
FLuc counter: inhibits or activates purified firefly luciferase, miR-21 counter-screen; P08659; purified FLuc, Km substrates, luminescence inhibition; Potency, µM (series often up to 57.5 µM), hits mostly inhibitors; 6.9% of 360,000 active; AID 588342; further: nearly all actives have a fitted effect of over 55% in size
Target sequence (P08659 whole entry, looked up): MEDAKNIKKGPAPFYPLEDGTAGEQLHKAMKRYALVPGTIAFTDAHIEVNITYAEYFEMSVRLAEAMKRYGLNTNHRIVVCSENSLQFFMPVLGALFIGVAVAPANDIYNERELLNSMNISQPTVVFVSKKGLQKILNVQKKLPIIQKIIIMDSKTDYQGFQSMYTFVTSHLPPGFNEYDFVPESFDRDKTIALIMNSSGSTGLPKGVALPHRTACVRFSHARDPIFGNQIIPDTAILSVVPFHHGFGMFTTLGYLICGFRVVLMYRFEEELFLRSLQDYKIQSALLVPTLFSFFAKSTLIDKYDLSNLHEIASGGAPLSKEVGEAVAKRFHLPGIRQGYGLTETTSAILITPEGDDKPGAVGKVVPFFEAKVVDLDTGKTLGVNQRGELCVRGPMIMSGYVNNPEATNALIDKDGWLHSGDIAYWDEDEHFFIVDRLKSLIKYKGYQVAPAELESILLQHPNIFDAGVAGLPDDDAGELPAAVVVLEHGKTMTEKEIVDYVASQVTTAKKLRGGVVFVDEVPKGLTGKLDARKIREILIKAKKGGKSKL
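Biochemical qHTS of compounds, final roughly 60 µM downward over six points, against 10 nM purified firefly luciferase using Km concentrations of substrates (10 uM D-luciferin, 10 uM ATP) in Tris acetate pH 7.5 buffer; luminescence output.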
NPC1 promoter act: activates the NPC1 promoter | 2.4% of 320,000 active | Huh7 NPC1 promoter luciferase reporter, 24 h | Potency, µM (series often up to 9.22 µM), most hits filed as activators | AID 485313; further: nearly all actives have a fitted effect of over 60% in size
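Huh7 reporter cells (NPC1 promoter driving luciferase) are dosed with compound for 24 h at 37 °C, 5% CO2; luciferase detection reagent is then added and luminescence measured after 10 min at ambient temperature.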
KinaseGlo FLuc: Kinase-Glo luciferase inhibition (counter-screen) | AID 1379 | Q27757 | Potency, µM (doses to about 38.3 µM), usual class: inhibitors | Kinase-Glo luciferase, ATP luminescence, 8 min | 0.28% of 200,000 active; further: nearly all actives have a fitted effect of over 60% in size
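Recombinant Kinase-Glo luciferase, 10 uM ATP (linear range), luciferin; imidazole pH 7.2 / KCl / MgCl2 / Tween / BSA buffer; 8 min RT; luminescence.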
SMN2 splice enh: increases expression of the SMN2 splice variant | 2.8% of 210,000 active | HEK293 SMN2-luciferase splicing reporter, luminescence, 30-36 h | AID 1458 | Potency, µM (series often up to 46.1 µM), actives largely listed as activators; further: nearly all actives have a fitted effect of over 55% in size
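qHTS luciferase splicing reporter: luminescence rises when SMN2 exon 7 is included in transfected HEK293 cells. Compound exposure lasted 30-36 h at 37C, with 4.5 mM final sodium butyrate as control, followed by a ONE-Glo read.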
Rab9 promoter act: Rab9 promoter activation. Huh7 Rab9 promoter-luciferase reporter, luminescence, 24 h. Potency, µM (series often up to 9.22 µM), usual class: activators. 2.8% of 320,000 active. AID 485297; further: nearly all actives have a fitted effect of over 60% in size
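Stable Rab9-luc Huh7, 1500 cells/well, 2 h settle; cmpd in DMSO, 24 h, 37 °C/5% CO2; luciferase reagent 10 min RT; luminescence.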
Each line names hits and unclear results; the compound was inactive in the other large screens. Compounds with a hit are over-represented: about 7.5% of the library has one in this group of screens. The call rests on the fitted dose curve; in most records, active means well fitted curve in the direction sought with a large enough effect; inconclusive means small, poorly fitted or top-dose-only effect, or another doubt; inactive means no such curve, though single readings can be large; an effect the other way counts as inactive or inconclusive.

CC(=NCCCN(C)C)C1=C(O)c2ccccc2C1=O	none
N#CC(C#N)=c1ccc2c(c1)NC1(CCCCC1)N=2	FLuc counter inconclusive, KinaseGlo FLuc 13µM
CCc1ccccc1NC(=O)c1nc2nc(C)cc(C(F)F)n2n1	none (no result: ELG1 genotoxic, NPC1 promoter act, KinaseGlo FLuc, Rab9 promoter act)
COc1ccc(C2CC(c3ccc(OC)c(OC)c3)=NN2S(C)(=O)=O)cc1 (centres undefined)	ELG1 genotoxic inconclusive, FLuc counter 8.49µM, NPC1 promoter act 1µM, Rab9 promoter act 0.501µM (no result: KinaseGlo FLuc, SMN2 splice enh)
CC1(C)C(=O)NC2=C1C(=O)C(=O)c1ccccc12	none (no result: ELG1 genotoxic, FLuc counter, NPC1 promoter act, SMN2 splice enh, Rab9 promoter act)
CCCCc1ccc(NC(=O)CSc2nnc3[nH]c(=O)cc(C)n23)cc1	FLuc counter 15µM (no result: ELG1 genotoxic, NPC1 promoter act, KinaseGlo FLuc, SMN2 splice enh, Rab9 promoter act)
CCOC(=O)c1cccc(NC(=O)Nc2c(C)n(C)n(-c3ccccc3)c2=O)c1	none (no result: ELG1 genotoxic, NPC1 promoter act, KinaseGlo FLuc, Rab9 promoter act)
O=C(NCCCCNC(=O)c1ccc(F)cc1)c1ccc(F)cc1	none (no result: KinaseGlo FLuc, SMN2 splice enh)
COc1cc(/C=C/c2nc(C#N)c(NCCc3ccccc3)o2)cc(OC)c1OC	none (no result: ELG1 genotoxic, NPC1 promoter act, KinaseGlo FLuc, Rab9 promoter act)
Cn1sc(NC(=O)c2ccc(Cl)cc2)nc1=O	ELG1 genotoxic inconclusive, FLuc counter 2.4µM, NPC1 promoter act 4µM, SMN2 splice enh inconclusive, Rab9 promoter act 3.5µM
COc1ccc(C2=NN(C(=O)c3cccs3)C(O)(C(F)(F)F)C2)cc1 (centres undefined)	FLuc counter inconclusive
Cc1ccc(O)c(-c2cc(-c3ccc(F)cc3)no2)c1	ELG1 genotoxic 2.1µM, FLuc counter 0.95µM (no result: KinaseGlo FLuc, SMN2 splice enh)
COc1cccc(-c2nnc(-c3ccccc3NC(=O)c3cccc(C(F)(F)F)c3)o2)c1	none (no result: ELG1 genotoxic, NPC1 promoter act, KinaseGlo FLuc, Rab9 promoter act)
CCOc1ccc2nc(SCc3ccccc3C#N)sc2c1	ELG1 genotoxic inconclusive, FLuc counter 7.6µM, NPC1 promoter act 3.2µM, SMN2 splice enh 11µM, Rab9 promoter act 2.5µM
Cc1ccc(NC(=O)Nc2ccc(Cl)cn2)cc1	ELG1 genotoxic inconclusive, FLuc counter inconclusive, SMN2 splice enh 11µM, Rab9 promoter act 4µM
CCN1CCN(Cc2ccc(NC(=O)c3ccc(C)c(NC(=O)c4ccc5n[nH]nc5c4)c3)cc2C(F)(F)F)CC1	FLuc counter 19µM (no result: KinaseGlo FLuc, SMN2 splice enh)
CC1CCN(C(=S)Nc2ccc(SC(F)F)cc2)CC1	FLuc counter 1.1µM, NPC1 promoter act inconclusive, SMN2 splice enh 22µM
Clc1ccccc1CSc1snnc1-c1ccccc1	ELG1 genotoxic inconclusive, FLuc counter 21µM
Cc1cnccc1CNC(=O)C1CCC(=O)N(Cc2ccc(Cl)cc2)C1 (centres undefined)	none (no result: KinaseGlo FLuc, SMN2 splice enh)
O=C(CSCc1ccco1)c1cccs1	ELG1 genotoxic 11.6µM, FLuc counter 9.53µM, NPC1 promoter act 3.98µM, Rab9 promoter act 1.26µM
COc1ccc(C(=O)CNc2cccc(F)c2)cc1	ELG1 genotoxic inconclusive, FLuc counter 10.7µM, NPC1 promoter act inconclusive (no result: KinaseGlo FLuc, SMN2 splice enh)
COc1cc(/C=C2\CC/C(=C\c3ccc(OCCO)c(OC)c3)C2=O)ccc1OCCO	none
CCN1CCN(Cc2ccc(NC(=O)c3cc(NC(=O)c4cnn(-c5ccccc5)c4N)cc(OC)c3)cc2C(F)(F)F)CC1	FLuc counter 16.9µM (no result: KinaseGlo FLuc, SMN2 splice enh)
O=C1CN(c2ccccc2)C(=S)N1C(=O)c1ccccc1	ELG1 genotoxic inconclusive, FLuc counter 24µM, NPC1 promoter act inconclusive, Rab9 promoter act 4µM (no result: KinaseGlo FLuc, SMN2 splice enh)
COc1cccc(-n2c(=O)c3sc4ccccc4c3n(CC(=O)NC3CCCCC3)c2=O)c1	none (no result: ELG1 genotoxic, NPC1 promoter act, KinaseGlo FLuc, Rab9 promoter act)
COc1cc(/C=C2/CC/C(=C/c3ccc(O)c(OC)c3)C2=O)ccc1O	FLuc counter 11µM (no result: KinaseGlo FLuc, SMN2 splice enh)
O=C(c1c(Cl)nc2sccn12)N(C(=O)c1c(Cl)nc2sccn12)c1ccc(Cl)cn1	ELG1 genotoxic 3.66µM, SMN2 splice enh 12.6µM
Cc1ccc(C(=O)Nc2ccccc2C(=O)N2CCCCCC2)cc1	none (no result: KinaseGlo FLuc, SMN2 splice enh)
COC(=O)c1sccc1NC(=O)c1ccccc1	none
CC(C)CC(=O)Nc1cccc(-c2csc(-c3ccccc3)n2)c1	FLuc counter inconclusive, SMN2 splice enh inconclusive
Clc1ccc(OCc2cn3cccnc3n2)c2ncccc12	ELG1 genotoxic 15.8µM, FLuc counter inconclusive, NPC1 promoter act inconclusive, SMN2 splice enh 11.2µM, Rab9 promoter act inconclusive
Cc1ccc(-c2noc(CCC(=O)Nc3ccc4c(c3)OCO4)n2)cc1	none
COc1cccc(C(=O)COC(=O)c2cccs2)c1	ELG1 genotoxic inconclusive, FLuc counter 0.477µM, NPC1 promoter act inconclusive (no result: KinaseGlo FLuc, SMN2 splice enh)
CC1(C)CC(=O)C2=C(C1)O[C@@]1(c3ccsc3)Cc3cc(C#N)ccc3C2O1	FLuc counter inconclusive (no result: ELG1 genotoxic, KinaseGlo FLuc, SMN2 splice enh)
